# Screens: PubChem, National Center for Advancing Translational Sciences (NCATS)
# D2 ag-1: activates the human D2 dopamine receptor; 340,000 compounds, 0.53% hits; AID 485358; activation, % at 2 µM; HEK293 T-REx D2 cells, calcium flux agonist mode; P14416;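 active means activation over 3 SD above normal in the single-dose calcium agonist read, cut at about 30% in these data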; further: 0% is about no effect
# Target sequence (P14416 whole entry, looked up): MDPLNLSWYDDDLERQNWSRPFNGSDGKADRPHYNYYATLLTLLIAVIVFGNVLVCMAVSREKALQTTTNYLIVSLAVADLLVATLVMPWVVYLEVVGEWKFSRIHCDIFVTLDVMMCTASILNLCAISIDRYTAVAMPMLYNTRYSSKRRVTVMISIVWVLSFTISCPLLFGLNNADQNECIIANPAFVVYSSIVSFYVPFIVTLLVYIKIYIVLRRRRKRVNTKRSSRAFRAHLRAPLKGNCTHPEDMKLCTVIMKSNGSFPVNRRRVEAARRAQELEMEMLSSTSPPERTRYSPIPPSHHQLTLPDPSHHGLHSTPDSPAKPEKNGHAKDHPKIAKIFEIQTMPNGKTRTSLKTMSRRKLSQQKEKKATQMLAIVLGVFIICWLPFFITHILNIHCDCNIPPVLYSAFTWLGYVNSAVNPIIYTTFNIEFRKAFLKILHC
#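 Agonism scored from kinetic calcium signal (1 read/sec, 180 s) following compound pin transfer, after a 10 s baseline. Cells: HEK293 Trex line expressing inducible D2 receptor coupled to calcium, dye-loaded after overnight culture at 30 C.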
# D2 PAM-1: D2 dopamine receptor (human) potentiation | 340,000 compounds, 0.34% hits | HEK293 T-REx D2, calcium flux, EC20 dopamine potentiation | potentiation, % at 10 µM | P14416 | AID 485347;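 active means potentiation over 3 SD above the plate norm, cut at about 30% in these data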; further: 0% is about no effect
#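 Potentiation of an EC20 dopamine calcium response is measured in a force-coupled, tetracycline-inducible Hek293 Trex D2 line. Compound-only kinetic reads over 180 s flag agonists before dopamine addition.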
# D2 antag: antagonizes the human D2 dopamine receptor; 340,000 compounds, 2% hits; HEK293 TREx D2 cells, calcium flux, dopamine EC80; inhibition, % at 10 µM; P14416; in the data active means inhibition above about 30%; inactive means below that, where a call was filed; further: 0% is about no effect
#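 Tetracycline-induced HEK293 TREx cells expressing D2 receptor forced-coupled to calcium signalling, loaded with no-wash calcium dye. Compounds added and calcium flux read 180 s, then dopamine added at EC80 and read a further 180 s.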
# D2 ag-2: agonists of human D2 dopamine receptor (beta-arrestin) | DiscoveRx PathHunter D2 beta-arrestin, luminescence, 90 min; 100% = 57 uM dopamine signal | activation, % (no concentration beside the values) | P14416 | 360,000 compounds, 0.084% hits | AID 624465; in the data active means activation above about 40%
#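 DiscoveRx PathHunter D2 beta-arrestin cells (2,100/well) attached overnight, then compound-stimulated 90 min at 37 C in HBSS/10 mM HEPES/0.1% Tween-20 buffer; beta-galactosidase complementation read by luminescence after 1 h at ambient temperature. Dopamine 57 uM final (EC100) as control.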
# D2 PAM-2: potentiates the human D2 dopamine receptor allosterically | AID 624464 | 360,000 compounds, 0.23% hits | potentiation, % (concentration not given with the values) | P14416 | DiscoveRx D2 beta-arrestin cells, luminescence, 90 min; 100% = 57 uM dopamine signal; in the data active means potentiation above about 50%
#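 PathHunter beta-arrestin assay in DiscoveRx D2 cells. Compounds were added with an EC20 of dopamine (50 nM final) for 90 min at 37 deg C. Luminescence was read 1 h after detection reagent, with 57 uM dopamine as the EC100 control.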
# D3 arrestin ag: confirmation of human D3 dopamine receptor agonists, beta-arrestin; Potency, µM (doses to about 76.9 µM), for the others: top-dose activation, hits mostly activators; AID 720506; DiscoveRx D3 beta-arrestin cells, luminescence, 90 min; shares compounds with D2 ag-1; 2,300 compounds, 4% hits;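 further: potency means the concentration at half of the fitted maximal effect; 100% = dopamine control response; nearly all actives have a fitted effect of over 70% in size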
# D2 ag-3: D2 receptor agonism, beta-arrestin counterscreen; AID 720507; Potency, µM (doses to about 76.9 µM), for inactives: at the top dose activation, most hits filed as activators; DiscoveRx PathHunter D2 beta-arrestin, luminescence, 90 min; response scale: percent relative to full dopamine signal; 2,300 compounds, 5.9% hits; shares compounds with D2 ag-1; further: potency means the concentration at half of the fitted maximal effect; % of control where 0% means no effect; nearly all actives have a fitted effect of over 70% in size
# * marks the source's active call; other numbers are inactive results; ? = inconclusive; . = no result shown; ! = not active in a repeat. An excerpt weighted towards active compounds, which were near 2.4% of everything screened. Unless noted, the call rests on the fitted dose curve; in most records, active means well fitted activation curve with a large enough effect; inconclusive means small, poorly fitted or top-dose-only effect; inactive means flat fitted curve, though single readings scatter.
SMILES,D2 ag-1,D2 PAM-1,D2 antag,D2 ag-2,D2 PAM-2,others
Cc1ccc(-c2cc(-c3ccc(C)cc3)[n+](-c3ccccc3)c(-c3ccc(C)cc3)c2)cc1,28,1,49*,4,-88,D3 arrestin ag=16%;D2 ag-3=18%
N#Cc1ccccc1NC(=O)c1cccn(Cc2ccccc2)c1=O,1,17,.,.,.,
CCCOc1ccc(C2SCC(=O)Nc3c2c(C)nn3-c2cccc(C)c2)cc1OC (centres undefined),-1,-8,.,.,.,
Fc1ccccc1N1CCN(Cc2c(F)cccc2F)CC1,36*,-17,21,4,-10,D3 arrestin ag=-2%;D2 ag-3=18%
O=C1CC(c2ccc(C(F)(F)F)cc2)c2c(c3ccccc3oc2=O)O1 (centres undefined),0,-2,.,.,.,
CCN(CC)P(=O)(c1n(CC)cc[n+]1CC)N(CC)CC,0,31*,-17,-4,-1,
CN1C[C@H](C(=O)N[C@]2(C)O[C@@]3(O)[C@@H]4CCCN4C(=O)[C@H](Cc4ccccc4)N3C2=O)CC2c3cccc4[nH]cc(c34)C[C@H]21 (some centres undefined),81*!,-10,88*!,?,-6,D3 arrestin ag=-2%;D2 ag-3=?
Cc1ccc(CN2CCN(Cc3ccccc3F)CC2)cc1,-1,-15,39*,-4,-21,
COc1ccc(F)cc1C(=O)C1CCCN(Cc2ccc(O)cc2)C1 (centres undefined),0,-22,72*,-3,-14,
COc1ccccc1N1CCN(Cc2ccc(F)cc2)CC1,38*,-22,76*,6,-11,D3 arrestin ag=-4%;D2 ag-3=-1%
O=P(CN1CCN(c2ccccc2)CC1)(N1CCCCC1)N1CCCCC1,28,-1,37*,9,5,D3 arrestin ag=11%;D2 ag-3=13%
Fc1ccccc1N1CCN(Cc2ccc3c(c2)OCO3)CC1,78*,-21,88*,42*,11,D3 arrestin ag=?;D2 ag-3=?
CCN(CC)P(=O)(/C=C(\Cl)c1ccccc1)/C=C(\Cl)c1ccccc1,0,11,17,-3,-9,D3 arrestin ag=-15%;D2 ag-3=1%
COc1ccc(/C=C/c2nc3ccccc3c(=O)n2-c2ccc(C)cc2)cc1O,0,.,.,.,.,
Cc1ccccc1-n1c(/C=C/c2ccc(O)cc2)nc2ccccc2c1=O,1,5,.,.,.,
CCC(N)Cc1c[nH]c2ccccc12 (centres undefined),12,-5,-24,1,-4,D3 arrestin ag=-4%;D2 ag-3=-3%
Nc1c(C(=O)Nc2ccc(Br)cc2F)sc2nc3c(cc12)N1CCC3CC1,-1,-2,.,.,.,
Clc1ccccc1CNCCc1c[nH]c2ccccc12,.,.,.,0,-33,
c1ccc(CN2CCc3nc4ccccc4cc3C2)cc1,78*,-28,76*,95*,27,
Clc1ccccc1N1CCN(Cc2ccc3c(c2)OCO3)CC1,71*,-17,60*,6,0,D3 arrestin ag=8%;D2 ag-3=?
CN1/C(=C\C=Nc2ccccc2)C(C)(C)c2ccccc21,1,-2,-4,3,-8,
Fc1ccc(C(OCCN2CCCC2)c2ccc(F)cc2)cc1,1,-23,13,-5,-41,
CCCNC(=O)N1[C@H]2CC[C@@H]1C(C(=O)OC)=C(c1ccc(-c3ccccc3)c(F)c1)C2,1,-6,-10,-1,-17,D3 arrestin ag=1%;D2 ag-3=?
COc1ccc(CN2CCN(c3ccccc3F)CC2)cc1O,.,.,.,11,-32,D3 arrestin ag=15%;D2 ag-3=22%
CC(=O)NC1CC2CCC(C1)N2 (centres undefined),0,36*,12,0,-13,
SMILES,D2 ag-1,D2 PAM-1,D2 antag,D2 ag-2,D2 PAM-2,others
COc1ccccc1OCC#CCN1CCCCCC1,.,.,.,0,-10,
c1ccc(C2CC2)c(OCC2=NCCN2)c1,8,-9,47*,-3,-15,D3 arrestin ag=-2%;D2 ag-3=24%
c1ccc(-c2cc(-c3ccccc3)[n+](-c3ccccc3)c(-c3ccccc3)c2)cc1,.,.,.,14,23,
N#Cc1cc2c(nc1SCC(=O)Nc1cccc(C(F)(F)F)c1)C1CCN2CC1,1,2,.,.,.,
N#Cc1cc2c(nc1SCC(=O)Nc1ccc(OC(F)(F)F)cc1)C1CCN2CC1,0,-3,.,.,.,
Fc1cccc(CNCCc2c[nH]c3ccccc23)c1,13,-17,3,-1,-59,
COc1cc2c3c(c1OC)-c1cc(O)ccc1CC3NCC2 (centres undefined),21,-10,0,9,-13,D3 arrestin ag=-4%;D2 ag-3=16%
COC(=O)C1=C(c2ccc(OC(F)(F)F)cc2)C[C@@H]2CC[C@H]1N2C(=O)NC1CC1,0,10,-14,-8,-5,D3 arrestin ag=0%;D2 ag-3=5%
O=c1cc(C(F)(F)F)c2cc3c4c(c2o1)CCCN4CCC3,143*,-20,79*,-1,9,
Cc1ccc(O)c(CN2CCN(c3ccccc3)CC2)c1,5,-23,38*,-3,-43,
OC(CNC1CCCCC1)C(F)(F)F (centres undefined),-1,-2,40*,-2,-4,
COC(=O)C1=C(c2ccc(-c3ccccc3)c(F)c2)C[C@@H]2CC[C@H]1N2C(=O)NCCOc1ccccc1Cl,0,-5,-8,-3,-16,D3 arrestin ag=-1%;D2 ag-3=0%
CN1C(=O)C(=Cc2cn(CC(=O)N3CCCC3)c3ccccc23)C(=O)N(C)C1=O,-1,31*,30*,-3,-5,
Cc1ccccc1N1CCN(Cc2ccc3c(c2)OCO3)CC1,26,-21,83*,2,-31,D3 arrestin ag=-7%;D2 ag-3=6%
COC(=O)C1=C(c2cc3ccccc3s2)C[C@@H]2CC[C@H]1N2C,29,-7,58*,4,-26,D3 arrestin ag=7%;D2 ag-3=22%
N#Cc1cc2c(nc1SCC(=O)Nc1ccc(F)c(Cl)c1)C1CCN2CC1,0,3,.,.,.,
O=C1C=C(N2CC2)c2ccccc2C1=O,.,.,.,51*,4,
COc1cccc(NC(=O)c2cccn(Cc3ccccc3C)c2=O)c1,1,2,.,.,.,
NCC(O)c1cc(O)c(O)cc1F (centres undefined),67*,-5,81*,-4,0,D3 arrestin ag=0%;D2 ag-3=13µM*
Clc1ccc2c(c1)C(c1ccccc1Cl)=NCc1nnc(N3CCN(CCOc4ccccc4)CC3)n1-2,58*,-35,65*,3,-18,D3 arrestin ag=?;D2 ag-3=20%
O=C(C[N+]12CCC(CC1)C(CO)C2)c1ccc([N+](=O)[O-])cc1 (centres undefined),1,1,8,-3,2,
FC(F)(F)c1ccc2c(c1)N(CCCN1CCN(CCCl)CC1)c1ccccc1S2,1,-26,75*,-2,-44,
Oc1cc2c(cc1CN1CCN(c3ccccc3)CC1)CCC2,0,-23,73*,-1,-40,
COc1ccc(-n2c(/C=C\c3ccccc3F)nc3ccccc3c2=O)c(OC)c1,.,13,.,.,.,
COc1ccc(CN2CCN(c3ccccc3)CC2)c(C)c1C,63*,-19,65*,10,-27,D3 arrestin ag=7%;D2 ag-3=18%
Cc1ccc2c(c1)C1CN(C)CCC1N2C(=O)/C(C#N)=C/c1ccc2c(c1)OCO2 (centres undefined),0,-9,48*,-2,-6,
COc1ccccc1N1CCN(Cc2cc(C)c(C)cc2O)CC1,.,.,.,-5,-19,
CCOC(=O)c1ccc(NC(=O)c2c(O)[nH]c(=O)[nH]c2=O)cc1,54*,0,-2,1,-6,
